Data: PubChem BioAssay AID434982 (The Scripps Research Institute Molecular Screening Center, 2010)
Out of some 15,000 compounds screened, about 60 (0.4%) were called active. What follows is part of a selection rich in actives, with near analogues and random picks from the rest. Values without a mark were called inactive. Rule as the data show it: active = activation above about 2.2%; inactive = the rest.

Assay: agonists of NOTCH signaling (AID 434982)
Settings: NOTCH signaling luciferase reporter cells, luminescence; at 2.5 µM; active compounds read high

| SMILES | activation |
| --- | --- |
| O=C(O)c1ccccc1Nc1ccccc1F | -0.29% |
| O=C(O)CC1(CC(=O)Nc2ccccc2-n2cccn2)CCCCC1 | -0.3% |
| Cc1ccc(NC(C(=O)O)c2ccccc2)cc1 (stereo unspecified) | -0.61% |
| Cn1/c(=N\N=C2CCCCC2)sc2ccccc21 | 0.03% |
| O=S(=O)(NC1Cc2ccccc2C1)c1ccc(-c2csnn2)cc1 | -0.03% |
| c1ccc2c(-c3csc(-c4ccc5c(c4)OCCO5)n3)csc2c1 | -0.45% |
| CSC(=CC(=O)c1cccs1)SC | -0.45% |
| Cn1c(SCC(=O)c2ccc(Cl)cc2)nnc1-c1cnccc1C(F)(F)F | -0.25% |
| COC(=O)c1sc(SC)c(-c2ccn[nH]2)c1C | 0.4% |
| N#Cc1ccc(-c2csc(COc3ccccc3Cl)n2)cc1 | 0.49% |
| O=C(Nc1ccccc1)N1CCN(c2ncnc3sccc23)CC1 | -0.57% |
| O=S(=O)(CCSc1ccccc1NS(=O)(=O)c1cccs1)c1ccc(Cl)cc1 | -0.38% |
| O=C(Nc1ccc(Cl)cc1)c1csc(COc2ccc3nonc3c2)n1 | -0.05% |
| N#CC1(C#N)C(c2ccc(Cl)c(Cl)c2)C1(C#N)C#N | -0.6% |
| CC1(C)C2CC[C@](C)(C2)C1NC(=O)c1c(Cl)cccc1Cl (stereo partly specified) | -0.41% |
| N#C/C(=C\c1cccs1)C(=O)NCCc1c[nH]c2ccccc12 | 0.42% |
| O=S(=O)(Oc1ccc(Cl)c(Cl)c1)c1c(Cl)sc(Cl)c1Br | -0.59% |
| Cc1nc(-c2ccccn2)n2nnnc2c1Cl | -0.27% |
| CCOC(=O)Cc1cnc(NN=C2C3CC4CC(C3)CC2C4)s1 | -0.83% |
| CC(N)=NCCc1ccncc1 | -0.78% |
| Clc1ccc(C2=NN(Cc3ccccc3)CC2)s1 | 0.29% |
| N#Cc1c(-c2cccs2)cc(-c2cccs2)nc1N | -0.55% |

| SMILES | activation |
| --- | --- |
| CCOC(=O)CC(=O)CSc1nnc(N)s1 | 0% |
| Cc1c(NC(=S)Nc2ccccc2)c(=O)n(-c2ccccc2)n1C | -0.19% |
| O=S(=O)(Oc1ncccc1C(F)(F)F)c1cccc(F)c1 | -0.36% |
| COc1cccc(NC(=S)NNC(=S)NC2CC3CCC2C3)c1 (stereo unspecified) | -0.54% |
| O=C(Nc1ccc(OC(F)F)cc1)Nc1coc(-c2ccccc2)c1 | -0.11% |
| CCCCc1c(O)cc(-c2ccccc2)n(Cc2ccccc2)c1=O | -0.19% |
| CSc1nsc(SC)c1C(=O)NC(=O)NNc1ccc(F)c(Cl)c1 | -0.35% |
| COC(=O)C(C#N)c1ccc(C(F)(F)F)cc1[N+](=O)[O-] (stereo unspecified) | -0.67% |
| COc1ccc(OC(=O)/C=C/c2sc3ccccc3c2C)cc1 | -0.25% |
| O=C(NC(=O)C1CCN(c2ncccc2[N+](=O)[O-])CC1)Nc1ccc(Cl)cc1 | 0.44% |
| CCN=C(NCC)Nc1ccc(Cl)cc1 | -0.99% |
| Cc1[nH]c2c(F)cc(F)cc2c(=O)c1I | -0.36% |
| Cc1ccc(CSC(=N)N)cc1 | 0.1% |
| O=C(Nn1cnnc1)c1ccc([N+](=O)[O-])cc1 | -0.58% |
| CC(C)(C)NC(=O)NCC(c1ccc[nH]1)C(F)(F)F (stereo unspecified) | -0.29% |
| O=C(Nc1ccccc1C(=O)NC1CCSC1)c1cccc(Cl)c1 (stereo unspecified) | -0.57% |
| O=C(O)CC1(CC(=O)Nc2ccc(N3CCCCC3)cc2)CCCCC1 | -0.6% |
| CC(=O)Nc1ccc(S(=O)(=O)NNc2c(Cl)cncc2Cl)cc1Cl | -0.55% |
| CCSC(=O)NCc1ccccc1 | -0.05% |
| COc1cccc(/C=C2\SC(=S)C(N)C2=O)c1OC (stereo unspecified) | 0.34% |
| Cc1oc(C(C)(C)C)cc1C(=O)NC1Cc2ccccc2C1 | -0.44% |
| O=C1C(Nc2ccccc2)=CC(c2ccc([N+](=O)[O-])cc2)N1c1ccccc1 (stereo unspecified) | -0.41% |

| SMILES | activation |
| --- | --- |
| CCOC(=O)c1c(C)nn(-c2ncccc2NC(=O)Nc2cccc(Cl)c2Cl)c1C | -0.32% |
| CCCCc1ccc(-n2c(-c3ccc(F)cc3)coc2=O)cc1 | -0.29% |
| Cc1ccc(S(=O)(=O)NC(=O)NNc2ncnc3scc(-c4ccccc4)c23)cc1 | -0.88% |
| COCCOc1ccc(NC(=S)N2CCOCC2)cc1 | 0.32% |
| CCOC(=O)C(=CNc1nc(-c2ccc(Cl)cc2)cs1)C(=O)OCC | -0.64% |
| Cc1ccc(S(=O)(=O)NNC(=O)CCc2nc(-c3ccc(Cl)cc3)no2)cc1 | 0.6% |
| CN(C)c1ccc(/C=C(\C#N)S(C)(=O)=O)c(Cl)c1 | -0.47% |
| COC(=O)c1ccccc1-c1c2ccc(=O)cc-2oc2cc(O)ccc12 | -0.07% |
| S=C1NCN(CCCn2ccnc2)CN1 | 0.16% |
| Cc1nc(-c2ccccc2)sc1-c1nnc(C2CC2)o1 | -0.45% |
| CCCCCCCN=C(C)c1ccccc1O | -0.3% |
| COc1ccc(CCN=C(C)c2cc(Cl)cc(Cl)c2O)cc1OC | -0.13% |
| Cn1c(S(=O)(=O)O)nc2ccccc21 | -0.35% |
| Cc1nc(-c2nnc(SCC(=O)c3ccc(F)cc3)n2C)cs1 | -0.64% |
| CSc1nnc(-c2ccc(C(F)(F)F)cn2)o1 | 0.03% |
| COc1cc(CC/C(C)=N/O)ccc1O | 0.52% |
| O=C1c2ccccc2C(=O)N1CNc1ccc(C2CCCCC2)cc1 | -0.31% |
| O=C1C=C(c2ccccc2)CN(C2CCCCC2)C1=O | -1.07% |
| COc1cccc(/C=N/NC(=S)Nc2cc(C(F)(F)F)cc(C(F)(F)F)c2)c1O | -0.66% |
| Cc1ccc(SCC(=O)Nc2ccc(F)cc2F)cc1 | 0.31% |
| Cc1nc2c(ncn2-c2ccccc2)c(=O)n1NC(=O)CN1CCCC1 | -4.07% |
| CC(=O)Nc1ccc(NC(=O)c2cc(C)ccc2[N+](=O)[O-])c(C)c1 | -0.09% |
